Source: PubChem BioAssay (National Center for Advancing Translational Sciences (NCATS))
Shown is part of a subset that was picked to be rich in hits.
Cycloheximide cs: affects cycloheximide protein synthesis inhibition readout, counter-screen; cell reporter, cycloheximide protein synthesis inhibition counterscreen; max response, %; 300,000 tested, 12% active; AID 2314; in the data active = max response mostly above about 13%, no sharp cut-off; inactive = mostly below about 14%; note: read at 38.3 µM for the half of the compounds with a filed dose
AmpC inh detg: blocks E. coli AmpC beta-lactamase in detergent assay; P00811; AmpC hydrolysis of nitrocefin, absorbance 480 nm, 0.01% Triton; Potency, µM (series often up to 114 µM), most hits filed as inhibitors; 370,000 tested, 0.041% active; note: nearly all actives have a fitted effect of over 25% in size
Target sequence (P00811 whole entry, looked up): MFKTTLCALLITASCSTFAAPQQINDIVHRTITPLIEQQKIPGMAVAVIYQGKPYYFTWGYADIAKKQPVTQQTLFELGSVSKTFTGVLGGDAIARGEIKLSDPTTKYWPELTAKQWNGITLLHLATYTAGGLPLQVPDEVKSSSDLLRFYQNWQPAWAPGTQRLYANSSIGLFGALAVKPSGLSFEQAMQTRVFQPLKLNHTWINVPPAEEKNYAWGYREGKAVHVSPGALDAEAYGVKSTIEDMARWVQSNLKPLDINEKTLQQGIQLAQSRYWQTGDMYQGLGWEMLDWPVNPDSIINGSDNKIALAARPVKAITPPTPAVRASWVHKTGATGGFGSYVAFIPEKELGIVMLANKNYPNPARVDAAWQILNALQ
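AmpC (5.3 nM in the dispensed reagent) in 20 mM phosphate pH 7.0 with 0.01% (detergent screen) or 0.0001% Triton X-100 was preincubated with compounds for 15 min at room temperature. Nitrocefin was then added from an 800 uM solution, and hydrolysis was followed at 480 nm.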
SARS PLpro yeast: inhibitors of SARS-CoV papain-like protease in yeast; S. cerevisiae expressing SARS-CoV PLpro, growth rescue; 330,000 tested, 0.19% active; AID 485353; Potency, µM (titrated, usually from 32.9 µM), usual class: activators; calls by dose curve; note: nearly all actives have a fitted effect of over 55% in size
AMA1 RON2 block: AMA1-RON2 (P. falciparum) interaction inhibition; Potency, µM (titrated, usually from 58.2 µM), hits mostly inhibitors; AlphaScreen AMA1-biotinylated RON2 peptide binding; 360,000 tested, 0.2% active; note: nearly all actives have a fitted effect of over 45% in size
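AMA1 (3D7) with his tag at 25 nM final met compounds first, then biotinylated RON2 peptide at 25 nM; detection used donor plus acceptor beads, 10 µg/mL apiece, read by AlphaScreen after 30 min at room temperature.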
Shiga inhibitor: blocks Shiga toxin action in Vero cells; Vero cells, Shiga toxin protein synthesis inhibition reporter; inhibition, % at 38.7 µM; 290,000 tested, 9.2% active; in the data active = inhibition mostly above about 28%, no sharp cut-off; inactive = mostly below about 43%
AmpC inh no detg: blocks E. coli AmpC beta-lactamase in detergent-free assay; P00811; Potency, µM (top dose mostly 57.1 µM), usual class: inhibitors; 330,000 tested, 0.52% active; AmpC nitrocefin hydrolysis, absorbance 480 nm, 0.0001% Triton; note: nearly all actives have a fitted effect of over 20% in size
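20 mM phosphate pH 7.0 + 0.01% (detergent screen) or 0.0001% Triton X-100; 5.3 nM AmpC reagent; cpd preinc 15 min RT; nitrocefin (800 uM stock) to start; A480 q20 s × 4 min; Activity was normalised to no-enzyme and no-compound control wells.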
Hits are given with their value; . = inactive; ? = inconclusive; / = no result given; [ ] = dose if it differs, or a comment. Unless noted, calls come from the whole dose curve; as a rule, active = well fitted curve in the direction sought with a large enough effect; inconclusive = small, poorly fitted or top-dose-only effect, or another doubt; inactive = no such curve, though single readings can be large; an effect the other way counts as inactive or inconclusive.

SMILES | Cycloheximide cs | AmpC inh detg | SARS PLpro yeast | AMA1 RON2 block | Shiga inhibitor | AmpC inh no detg
Cc1cc(C)cc(NC(=O)COC(=O)C2CC3C=CC2C3)c1 (stereo not drawn) | / | / | / | . | / | /
CCN1C(=O)NC(=O)/C(=C\c2cn(CC(=O)N3CCCC3)c3ccccc23)C1=O | . | . | . | . | . | .
CC(=O)c1c(C)[nH]c(C(=O)Nc2ccc(F)cc2F)c1C | 44 | . | . | . | 65 | .
CCOc1ccc(C(=O)/C=C/Nc2ccc(S(=O)(=O)Nc3onc(C)c3C)cc2)cc1 | 20 | . | . | . | 85 | .
CCOc1ccc(CNC(=O)c2cnc(SC)nc2C)cc1 | / | . | / | / | / | /
Cc1cc([N+](=O)[O-])nn1CC(=O)Nc1cnc2ccccc2c1 | . | ? | . | . | . | .
O=C(Nc1ccc2nn(-c3ccccc3)nc2c1)c1cc2ccccc2o1 | / | . | / | / | / | /
c1ccc(-c2csc(-c3cccnc3)n2)cc1 | 27.8 | . | . | . | 88.6 | .
Nc1c(C(=O)OCC2CCCO2)c2nc3ccccc3nc2n1-c1ccc2c(c1)OCCO2 (stereo not drawn) | 35 | . | . | . | 60 | .
N#CC(=C1C=C(Br)C(=NO)C=C1Cl)c1ccc(Cl)cc1 | / | / | / | 20µM | / | /
O=C1C(c2ccc(F)cc2)N(CCc2ccc(Cl)cc2)C(=O)CN1C1CCCCCC1 (stereo not drawn) | / | . | / | / | / | /
S=C(NCCNCc1ccccc1)NC1CCCCC1 | . | . | . | / | . | ?
Cc1ccccc1-c1nc2cc(NC(=O)C3CC3)ccc2o1 | 43 | . | . | . | 109 | .
COc1ccc(NC(=O)Nc2cc(C)ccc2OC)cc1 | 24.3 | . | . | . | . | .
O=C(Oc1cccc(Cl)c1)N1CCOCC1 | . | ? | . | . | . | .
Cc1ccc(NS(=O)(=O)c2cccc(C(=O)NC3CCN(Cc4ccccc4)CC3)c2)c(C)c1 | / | / | / | . | / | /
c1ccc(C2=NNC(c3ccco3)=Nc3ccccc32)cc1 | 17 | . | . | . | . | .
c1ccc(Nc2nnc(-c3cccnc3)s2)cc1 | 42.1 | . | . | . | 69.0 | .
C=CCn1c(C)cc(C(=O)COc2ccc(S(=O)(=O)N3CCCC3)cc2[N+](=O)[O-])c1C | 13 | . | . | . | . | .
O=C(COC(=O)c1ccccc1NC(=O)c1ccco1)Nc1ccc2c(c1)OCO2 | 17 | . | . | . | . | .
O=C(OCC(=O)N1CCCC1=O)c1ccc(F)c(S(=O)(=O)N2CCOCC2)c1 | . | ? | . | . | . | .
O=C(O)c1nccnc1C(=O)Nc1ccc(Cl)cc1Cl | . | . | . | . | . | .
COc1cccc(C(=O)COc2ccc(NC(=O)c3ccccc3)cc2)c1 | 16 | . | . | . | . | .
COC(=O)C1=C(C)N(c2cccc(OC)c2)C(=O)/C1=C\c1ccco1 | 17.4 | ? | . | ? | . | .
CCOC(=O)c1nc(NNC(C)=O)sc1C | . | . | . | . | . | .
SMILES | Cycloheximide cs | AmpC inh detg | SARS PLpro yeast | AMA1 RON2 block | Shiga inhibitor | AmpC inh no detg
CCc1ccc(/C=N\NC(=O)c2ccc(Br)o2)s1 | 90 | . | . | . | 100 | .
CN(C)Cc1cc(OCc2ccccc2)cc(CN(C)C)c1O | / | / | / | . | / | /
O=C(CSc1nc2ccccc2o1)c1ccc2c(c1)OCCO2 | 40 | . | . | . | 98 | .
O=[N+]([O-])c1ccc(SCCc2ccncc2)cc1 | . | . | . | . | . | .
Nc1ccc(-c2nc3ncccc3o2)cc1 | 33.7 | ? | . | . | 30.9 | .
C/C(=N\NC(=O)c1cccs1)c1ccncc1 | 36 | . | . | . | 107 | .
COc1ccccc1C(=O)OCC#CCSc1nnc(-c2cccc3ccccc23)o1 | / | . | . | / | / | .
Cn1c(CC(=O)Nc2ccccc2F)nnc1SCC(=O)NC1CCCCC1 | . | . | . | . | . | .
O=C(CCCC(=O)N(c1ccc2c(c1)OCCO2)C(C(=O)NC1CCCCC1)c1ccc(Cl)cc1)Nc1ccccn1 (stereo not drawn) | 24 | . | . | . | 33 | .
